What was measured:
Experiment in all cases: DAPPL (digital affinity profiling via proximity ligation, sequencing); 10 mM Tris-HCl pH 7.5, 50 mM NaCl, 1 mM DTT, 4% glycerol, room temperature, 30 min; GST-TFs on glutathione beads, 16-mer random dsDNA library, 0.1% formaldehyde crosslink after washing; high values mean tight binding
[1] = molecular target: T1, FLI1 (Homo sapiens, UniProt Q01543 1-452); settings: protein: recombinant; tags: N-terminal GST; dsDNA, one strand shown
T1 sequence: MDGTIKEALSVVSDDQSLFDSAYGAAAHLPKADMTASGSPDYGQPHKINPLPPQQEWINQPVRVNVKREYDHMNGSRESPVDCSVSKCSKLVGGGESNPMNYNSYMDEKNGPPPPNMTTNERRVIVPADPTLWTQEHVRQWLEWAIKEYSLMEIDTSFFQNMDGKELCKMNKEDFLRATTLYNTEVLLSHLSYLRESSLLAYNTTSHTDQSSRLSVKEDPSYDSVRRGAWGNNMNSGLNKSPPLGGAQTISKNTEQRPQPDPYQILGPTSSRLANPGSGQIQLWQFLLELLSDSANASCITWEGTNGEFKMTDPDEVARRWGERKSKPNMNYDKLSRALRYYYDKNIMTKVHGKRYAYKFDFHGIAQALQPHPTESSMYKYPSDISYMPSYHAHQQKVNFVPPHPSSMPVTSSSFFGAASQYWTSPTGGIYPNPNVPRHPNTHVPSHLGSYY
Procedure, shortened: (§1)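 Human transcription factors carrying a GST fusion were produced in yeast, bound to glutathione beads, tagged with DNA barcodes and pooled together with a tag-only sample. Each pool was held with 200 nmole of a random double-stranded 16-mer DNA library in Tris/NaCl/DTT/glycerol buffer for 30 min at room temperature, then washed, crosslinked in 0.1% formaldehyde, proximity-ligated with BsaI/T4 ligase (1 h, 37 °C), PCR-amplified and sequenced on an Illumina NextSeq500. Binding signal is the read frequency of each hexamer for a given factor divided by its frequency in the tag-only sample.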

[2] = molecular target: T2, ELK1 (Homo sapiens, UniProt P19419 1-428); settings: protein: recombinant; tags: N-terminal GST; dsDNA, one strand shown
T2 sequence: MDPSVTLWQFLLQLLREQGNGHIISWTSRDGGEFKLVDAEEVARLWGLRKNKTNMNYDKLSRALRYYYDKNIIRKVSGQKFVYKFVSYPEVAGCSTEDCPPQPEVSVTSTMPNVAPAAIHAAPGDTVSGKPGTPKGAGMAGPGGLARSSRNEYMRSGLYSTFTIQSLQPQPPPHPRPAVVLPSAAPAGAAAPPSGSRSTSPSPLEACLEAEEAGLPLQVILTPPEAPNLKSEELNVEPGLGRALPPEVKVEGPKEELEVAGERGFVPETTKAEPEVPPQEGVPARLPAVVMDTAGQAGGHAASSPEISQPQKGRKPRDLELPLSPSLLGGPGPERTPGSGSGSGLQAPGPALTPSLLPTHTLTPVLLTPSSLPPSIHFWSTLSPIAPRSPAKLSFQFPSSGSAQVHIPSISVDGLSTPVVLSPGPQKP
Procedure, shortened: as §1

[3] = molecular target: T3, GABPA (Homo sapiens, UniProt Q06546 1-454); settings: protein: recombinant; tags: N-terminal GST; dsDNA, one strand shown
T3 sequence: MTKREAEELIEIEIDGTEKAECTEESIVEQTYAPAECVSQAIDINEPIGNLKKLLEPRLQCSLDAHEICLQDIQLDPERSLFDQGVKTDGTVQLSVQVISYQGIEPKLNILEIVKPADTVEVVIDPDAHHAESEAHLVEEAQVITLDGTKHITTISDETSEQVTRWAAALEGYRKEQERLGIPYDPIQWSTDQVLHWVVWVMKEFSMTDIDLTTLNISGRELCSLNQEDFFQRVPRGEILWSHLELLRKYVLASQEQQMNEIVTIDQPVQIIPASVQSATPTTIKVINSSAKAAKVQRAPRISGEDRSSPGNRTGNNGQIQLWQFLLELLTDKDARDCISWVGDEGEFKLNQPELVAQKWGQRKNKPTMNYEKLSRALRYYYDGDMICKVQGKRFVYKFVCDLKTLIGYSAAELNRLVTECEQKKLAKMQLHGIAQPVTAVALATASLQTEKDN
Procedure, shortened: as §1

[4] = molecular target: T4, ERG (Homo sapiens, UniProt P11308 1-479); settings: protein: recombinant; tags: N-terminal GST; dsDNA, one strand shown
T4 sequence: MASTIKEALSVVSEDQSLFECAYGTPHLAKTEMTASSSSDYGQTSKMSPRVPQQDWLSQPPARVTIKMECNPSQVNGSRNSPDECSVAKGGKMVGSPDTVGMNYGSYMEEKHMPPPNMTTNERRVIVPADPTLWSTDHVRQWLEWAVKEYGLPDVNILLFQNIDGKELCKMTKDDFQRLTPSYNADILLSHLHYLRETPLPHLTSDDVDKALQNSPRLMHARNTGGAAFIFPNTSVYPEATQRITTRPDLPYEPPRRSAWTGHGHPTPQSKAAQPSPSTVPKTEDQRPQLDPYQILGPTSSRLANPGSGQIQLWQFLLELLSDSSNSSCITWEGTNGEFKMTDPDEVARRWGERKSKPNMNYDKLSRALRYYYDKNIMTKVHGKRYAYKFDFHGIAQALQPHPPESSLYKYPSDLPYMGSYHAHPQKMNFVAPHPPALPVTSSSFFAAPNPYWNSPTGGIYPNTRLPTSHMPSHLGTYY
Procedure, shortened: as §1

[5] = molecular target: ELF1 (Homo sapiens, UniProt P32519 1-619); settings: protein: recombinant; tags: N-terminal GST; dsDNA, one strand shown
Procedure, shortened: as §1

[6] = molecular target: T5, EHF (Homo sapiens, UniProt Q9NZC4 1-300); settings: protein: recombinant; tags: N-terminal GST; dsDNA, one strand shown
T5 sequence: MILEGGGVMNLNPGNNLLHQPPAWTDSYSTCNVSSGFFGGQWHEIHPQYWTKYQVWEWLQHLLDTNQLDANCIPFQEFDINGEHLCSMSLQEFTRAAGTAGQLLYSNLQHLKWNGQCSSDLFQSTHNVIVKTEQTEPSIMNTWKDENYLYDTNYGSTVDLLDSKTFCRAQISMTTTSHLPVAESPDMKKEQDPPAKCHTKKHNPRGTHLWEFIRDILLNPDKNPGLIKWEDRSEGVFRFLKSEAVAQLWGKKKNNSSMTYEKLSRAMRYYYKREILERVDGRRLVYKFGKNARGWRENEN
Procedure, shortened: as §1

[7] = molecular target: SPI1 (Homo sapiens, UniProt P17947 1-270); settings: protein: recombinant; tags: N-terminal GST; dsDNA, one strand shown
Procedure, shortened: as §1

[8] = molecular target: SPIB (Homo sapiens, UniProt Q01892 1-262); settings: protein: recombinant; tags: N-terminal GST; dsDNA, one strand shown
Procedure, shortened: as §1

[9] = molecular target: T6, ELK3 (Homo sapiens, UniProt P41970 1-407); settings: protein: recombinant; tags: N-terminal GST; dsDNA, one strand shown
T6 sequence: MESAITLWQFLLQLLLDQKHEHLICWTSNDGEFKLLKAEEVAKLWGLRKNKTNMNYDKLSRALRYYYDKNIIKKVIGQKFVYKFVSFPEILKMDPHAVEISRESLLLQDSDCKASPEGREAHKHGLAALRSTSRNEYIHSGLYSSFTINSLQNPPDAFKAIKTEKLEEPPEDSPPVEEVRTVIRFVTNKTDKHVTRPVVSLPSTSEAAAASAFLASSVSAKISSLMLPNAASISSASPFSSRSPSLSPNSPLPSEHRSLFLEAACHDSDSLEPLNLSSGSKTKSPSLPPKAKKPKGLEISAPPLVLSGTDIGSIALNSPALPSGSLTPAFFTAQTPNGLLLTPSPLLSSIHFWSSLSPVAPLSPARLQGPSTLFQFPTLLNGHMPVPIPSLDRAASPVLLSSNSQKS
Procedure, shortened: as §1

[10] = molecular target: T7, FEV (Homo sapiens, UniProt Q99581 1-238); settings: protein: recombinant; tags: N-terminal GST; dsDNA, one strand shown
T7 sequence: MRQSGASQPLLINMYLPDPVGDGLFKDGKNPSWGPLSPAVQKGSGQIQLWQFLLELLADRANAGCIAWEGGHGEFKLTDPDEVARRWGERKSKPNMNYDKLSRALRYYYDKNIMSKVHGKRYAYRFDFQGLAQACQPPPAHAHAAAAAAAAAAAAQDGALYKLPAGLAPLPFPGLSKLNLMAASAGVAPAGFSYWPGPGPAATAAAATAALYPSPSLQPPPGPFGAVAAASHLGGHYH
Procedure, shortened: as §1

[11] = molecular target: ETV5 (Homo sapiens, UniProt P41161 1-510); settings: protein: recombinant; tags: N-terminal GST; dsDNA, one strand shown
Procedure, shortened: as §1

[12] = molecular target: HSF1 (Homo sapiens, UniProt Q00613 1-529); settings: protein: recombinant; tags: N-terminal GST; chain copies: 3; dsDNA, one strand shown
Procedure, shortened: as §1

[13] = molecular target: T8, SPIC (Homo sapiens, UniProt Q8N5J4 1-248); settings: protein: recombinant; tags: N-terminal GST; dsDNA, one strand shown
T8 sequence: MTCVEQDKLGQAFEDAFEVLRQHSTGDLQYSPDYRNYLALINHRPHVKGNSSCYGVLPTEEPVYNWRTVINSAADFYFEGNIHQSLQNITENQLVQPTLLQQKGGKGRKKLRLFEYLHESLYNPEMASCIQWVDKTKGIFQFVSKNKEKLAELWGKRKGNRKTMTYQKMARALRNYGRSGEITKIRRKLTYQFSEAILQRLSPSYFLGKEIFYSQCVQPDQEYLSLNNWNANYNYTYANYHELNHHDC
Procedure, shortened: as §1

[14] = molecular target: ELF4 (Homo sapiens, UniProt Q99607 1-663); settings: protein: recombinant; tags: N-terminal GST; dsDNA, one strand shown
Procedure, shortened: as §1

[15] = molecular target: T9, ELK4 (Homo sapiens, UniProt P28324-2 1-405); settings: protein: recombinant; tags: N-terminal GST; dsDNA, one strand shown
T9 sequence: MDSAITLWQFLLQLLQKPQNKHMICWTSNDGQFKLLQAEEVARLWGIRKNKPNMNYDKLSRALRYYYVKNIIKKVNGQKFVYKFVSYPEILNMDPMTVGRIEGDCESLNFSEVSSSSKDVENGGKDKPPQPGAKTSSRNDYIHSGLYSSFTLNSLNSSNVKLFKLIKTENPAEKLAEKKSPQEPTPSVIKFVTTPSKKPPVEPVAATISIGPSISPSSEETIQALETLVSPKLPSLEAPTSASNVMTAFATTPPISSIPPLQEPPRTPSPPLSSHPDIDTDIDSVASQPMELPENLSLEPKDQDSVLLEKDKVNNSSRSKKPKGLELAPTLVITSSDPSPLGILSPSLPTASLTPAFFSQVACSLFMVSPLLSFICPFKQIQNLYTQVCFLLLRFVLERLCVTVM
Procedure, shortened: as §1

[16] = molecular target: T10, ETV2 (Homo sapiens, UniProt O00321 1-342); settings: protein: recombinant; tags: N-terminal GST; dsDNA, one strand shown
T10 sequence: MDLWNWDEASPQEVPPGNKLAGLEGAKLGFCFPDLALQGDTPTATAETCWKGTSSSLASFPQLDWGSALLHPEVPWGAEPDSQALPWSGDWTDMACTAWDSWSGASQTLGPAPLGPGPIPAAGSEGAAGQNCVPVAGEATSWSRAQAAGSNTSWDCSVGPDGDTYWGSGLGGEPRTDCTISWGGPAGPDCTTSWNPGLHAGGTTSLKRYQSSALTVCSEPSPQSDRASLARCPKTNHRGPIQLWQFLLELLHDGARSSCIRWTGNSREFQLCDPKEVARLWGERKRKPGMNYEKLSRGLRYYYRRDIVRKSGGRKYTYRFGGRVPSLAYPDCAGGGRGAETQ
Procedure, shortened: as §1

[17] = molecular target: T11, ELF3 (Homo sapiens, UniProt P78545 1-371); settings: protein: recombinant; tags: N-terminal GST; dsDNA, one strand shown
T11 sequence: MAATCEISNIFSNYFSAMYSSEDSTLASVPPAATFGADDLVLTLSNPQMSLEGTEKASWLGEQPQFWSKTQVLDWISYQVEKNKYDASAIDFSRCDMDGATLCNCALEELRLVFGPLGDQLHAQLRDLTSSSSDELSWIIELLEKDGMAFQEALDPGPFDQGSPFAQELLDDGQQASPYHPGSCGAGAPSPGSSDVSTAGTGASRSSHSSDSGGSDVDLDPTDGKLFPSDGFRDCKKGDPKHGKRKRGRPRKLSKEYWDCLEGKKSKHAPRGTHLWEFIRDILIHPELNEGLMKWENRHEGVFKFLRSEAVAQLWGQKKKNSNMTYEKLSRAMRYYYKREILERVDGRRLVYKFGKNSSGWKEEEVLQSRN
Procedure, shortened: as §1

[18] = molecular target: CRX (Homo sapiens, UniProt O43186 1-299); settings: protein: recombinant; tags: N-terminal GST; dsDNA, one strand shown
Procedure, shortened: as §1

[19] = molecular target: ETV1 (Homo sapiens, UniProt P50549 1-477); settings: protein: recombinant; tags: N-terminal GST; dsDNA, one strand shown
Procedure, shortened: as §1

Chain of HSF1 (Q00613 whole entry): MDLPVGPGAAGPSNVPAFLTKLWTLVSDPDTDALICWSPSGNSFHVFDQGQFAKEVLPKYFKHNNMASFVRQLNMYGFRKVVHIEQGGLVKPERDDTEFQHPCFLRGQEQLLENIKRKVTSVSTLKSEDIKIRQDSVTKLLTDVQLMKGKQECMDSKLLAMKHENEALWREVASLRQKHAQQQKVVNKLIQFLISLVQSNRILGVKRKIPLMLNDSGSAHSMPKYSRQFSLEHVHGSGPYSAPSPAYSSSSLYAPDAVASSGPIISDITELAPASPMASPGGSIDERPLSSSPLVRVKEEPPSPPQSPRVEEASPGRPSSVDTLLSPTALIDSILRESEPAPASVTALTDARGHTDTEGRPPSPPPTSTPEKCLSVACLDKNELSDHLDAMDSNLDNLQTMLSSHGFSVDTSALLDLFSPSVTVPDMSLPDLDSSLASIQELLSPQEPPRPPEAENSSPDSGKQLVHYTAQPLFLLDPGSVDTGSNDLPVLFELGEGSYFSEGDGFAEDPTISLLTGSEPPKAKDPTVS
Chain of ETV5 (P41161 whole entry): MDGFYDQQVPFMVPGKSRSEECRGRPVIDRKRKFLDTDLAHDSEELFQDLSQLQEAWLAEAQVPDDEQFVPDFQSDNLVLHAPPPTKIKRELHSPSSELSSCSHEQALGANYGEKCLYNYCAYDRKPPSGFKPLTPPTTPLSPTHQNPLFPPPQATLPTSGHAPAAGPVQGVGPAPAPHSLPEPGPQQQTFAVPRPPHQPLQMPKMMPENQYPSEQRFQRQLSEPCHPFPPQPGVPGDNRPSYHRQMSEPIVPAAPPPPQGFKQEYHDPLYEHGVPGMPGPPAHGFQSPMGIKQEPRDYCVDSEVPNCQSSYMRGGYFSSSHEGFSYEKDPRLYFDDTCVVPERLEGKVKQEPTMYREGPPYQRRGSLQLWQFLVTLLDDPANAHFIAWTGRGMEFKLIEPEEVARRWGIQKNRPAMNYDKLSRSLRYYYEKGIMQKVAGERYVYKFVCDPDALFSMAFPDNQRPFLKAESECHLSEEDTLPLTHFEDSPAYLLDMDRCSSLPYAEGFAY
Chain of ELF1 (P32519 whole entry): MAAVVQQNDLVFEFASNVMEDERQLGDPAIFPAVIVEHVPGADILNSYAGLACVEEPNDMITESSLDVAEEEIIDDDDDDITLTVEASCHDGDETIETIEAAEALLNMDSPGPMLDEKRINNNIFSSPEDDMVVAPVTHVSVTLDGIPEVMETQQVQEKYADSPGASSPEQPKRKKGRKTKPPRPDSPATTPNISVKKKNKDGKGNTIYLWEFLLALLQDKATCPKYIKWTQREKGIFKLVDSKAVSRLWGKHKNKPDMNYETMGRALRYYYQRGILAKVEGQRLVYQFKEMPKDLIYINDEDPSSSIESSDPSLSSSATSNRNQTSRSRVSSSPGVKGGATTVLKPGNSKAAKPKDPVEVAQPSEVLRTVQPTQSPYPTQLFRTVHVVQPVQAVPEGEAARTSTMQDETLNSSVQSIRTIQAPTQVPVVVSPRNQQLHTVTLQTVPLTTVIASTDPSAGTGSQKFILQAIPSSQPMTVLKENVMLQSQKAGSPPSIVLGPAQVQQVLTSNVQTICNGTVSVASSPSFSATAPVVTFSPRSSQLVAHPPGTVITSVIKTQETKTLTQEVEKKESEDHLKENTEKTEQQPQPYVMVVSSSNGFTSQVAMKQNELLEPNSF
Chain of CRX (O43186 whole entry): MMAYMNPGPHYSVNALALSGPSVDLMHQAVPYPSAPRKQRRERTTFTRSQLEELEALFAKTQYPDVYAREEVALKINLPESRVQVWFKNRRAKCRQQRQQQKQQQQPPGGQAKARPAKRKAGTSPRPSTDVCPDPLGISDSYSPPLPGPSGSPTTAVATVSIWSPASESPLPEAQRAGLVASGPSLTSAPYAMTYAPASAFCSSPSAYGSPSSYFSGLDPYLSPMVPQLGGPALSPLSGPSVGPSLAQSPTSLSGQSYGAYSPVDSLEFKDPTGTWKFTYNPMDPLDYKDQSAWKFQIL
Chain of SPIB (Q01892 whole entry): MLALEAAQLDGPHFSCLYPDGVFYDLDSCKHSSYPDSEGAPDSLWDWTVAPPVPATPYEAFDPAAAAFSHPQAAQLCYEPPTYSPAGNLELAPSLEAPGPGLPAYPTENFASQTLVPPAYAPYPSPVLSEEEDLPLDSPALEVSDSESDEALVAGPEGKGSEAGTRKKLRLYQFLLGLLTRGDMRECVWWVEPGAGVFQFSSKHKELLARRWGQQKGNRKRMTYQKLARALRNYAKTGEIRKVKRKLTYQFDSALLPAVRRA
Chain of ETV1 (P50549 whole entry): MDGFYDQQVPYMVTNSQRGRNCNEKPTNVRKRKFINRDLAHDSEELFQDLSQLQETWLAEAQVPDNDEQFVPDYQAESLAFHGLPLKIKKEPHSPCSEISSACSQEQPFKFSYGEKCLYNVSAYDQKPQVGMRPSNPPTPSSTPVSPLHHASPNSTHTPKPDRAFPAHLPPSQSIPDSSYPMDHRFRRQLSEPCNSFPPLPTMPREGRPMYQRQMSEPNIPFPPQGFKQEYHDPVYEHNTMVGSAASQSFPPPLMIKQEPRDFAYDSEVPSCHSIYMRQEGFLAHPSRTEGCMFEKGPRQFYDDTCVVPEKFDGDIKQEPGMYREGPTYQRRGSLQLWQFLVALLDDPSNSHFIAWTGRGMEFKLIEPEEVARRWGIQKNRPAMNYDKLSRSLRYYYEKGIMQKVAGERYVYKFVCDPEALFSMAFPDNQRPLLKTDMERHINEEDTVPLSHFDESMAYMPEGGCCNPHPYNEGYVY
Chain of ELF4 (Q99607 whole entry): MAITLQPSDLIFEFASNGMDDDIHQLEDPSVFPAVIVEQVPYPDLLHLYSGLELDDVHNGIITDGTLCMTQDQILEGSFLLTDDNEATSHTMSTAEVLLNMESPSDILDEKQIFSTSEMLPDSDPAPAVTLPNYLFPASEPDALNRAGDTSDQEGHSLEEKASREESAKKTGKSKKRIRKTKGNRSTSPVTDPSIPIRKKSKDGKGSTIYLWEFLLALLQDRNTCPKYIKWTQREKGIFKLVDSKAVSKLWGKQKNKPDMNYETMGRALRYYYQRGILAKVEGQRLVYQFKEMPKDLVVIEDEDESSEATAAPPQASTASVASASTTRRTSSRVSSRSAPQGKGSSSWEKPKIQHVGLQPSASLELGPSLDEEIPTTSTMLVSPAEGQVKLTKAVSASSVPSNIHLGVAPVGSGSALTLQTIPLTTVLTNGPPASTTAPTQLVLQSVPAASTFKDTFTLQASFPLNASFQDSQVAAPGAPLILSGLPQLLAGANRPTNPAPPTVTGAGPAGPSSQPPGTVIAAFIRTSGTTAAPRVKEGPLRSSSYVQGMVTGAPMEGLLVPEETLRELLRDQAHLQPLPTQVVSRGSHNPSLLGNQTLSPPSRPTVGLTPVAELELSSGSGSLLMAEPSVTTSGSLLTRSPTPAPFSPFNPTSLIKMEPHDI

CCCATA
binding signal [1]: 1.23 fold enrichment (6-mer frequency, TF over GST control) | binding signal [2]: 1.26 fold enrichment (6-mer frequency, TF over GST control) | binding signal [3]: 1.33 fold enrichment (6-mer frequency, TF over GST control) | binding signal [4]: 1.24 fold enrichment (6-mer frequency, TF over GST control) | binding signal [5]: 1.21 fold enrichment (6-mer frequency, TF over GST control) | binding signal [6]: 1.13 fold enrichment (6-mer frequency, TF over GST control) | binding signal [7]: 1.18 fold enrichment (6-mer frequency, TF over GST control) | binding signal [8]: 1.34 fold enrichment (6-mer frequency, TF over GST control) | binding signal [9]: 1.21 fold enrichment (6-mer frequency, TF over GST control) | binding signal [10]: 1.24 fold enrichment (6-mer frequency, TF over GST control) | binding signal [11]: 1.23 fold enrichment (6-mer frequency, TF over GST control) | binding signal [12]: 1.14 fold enrichment (6-mer frequency, TF over GST control) | binding signal [13]: 1.31 fold enrichment (6-mer frequency, TF over GST control) | binding signal [14]: 1.32 fold enrichment (6-mer frequency, TF over GST control) | binding signal [15]: 1.06 fold enrichment (6-mer frequency, TF over GST control) | binding signal [16]: 1.3 fold enrichment (6-mer frequency, TF over GST control) | binding signal [17]: 1.33 fold enrichment (6-mer frequency, TF over GST control) | binding signal [18]: 1.24 fold enrichment (6-mer frequency, TF over GST control) | binding signal [19]: 1.24 fold enrichment (6-mer frequency, TF over GST control)

Reference: PMC7862700, “An all-to-all approach to the identification of sequence-specific readers for epigenetic DNA modifications on cytosine”
